For assay [1], the system named is CRL-7250. The assay can be described thus: Cytotoxic Profiling of Annotated Libraries Using Quantitative High-Throughput Screening (AID 1296008). Also: nearly all actives have a fitted effect of over 60% in size. Also: potency is read from the fitted curve at half-maximal effect. As to max response: % is scaled to controls: 0 for no effect and ±100 for the full control effect. Conditions: Five cell lines viability, CellTiter-Glo ATP luminescence, 48-72 h; max response: stronger effect = lower value. The procedure, abridged: (§1)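 Compounds were pin-transferred onto cells and incubated 48 or 72 hr at 37 degree Celsius, 95% humidity. CellTiter-Glo was added, plates sat 10 min at room temperature, then ATP-coupled luminescence was imaged as the viability read-out.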
A general note: ATP-based viability assays read luminescence as a measure of living cells.

Assay [2] deals with HEK293. Described as above. The following applies: Five cell lines viability, CellTiter-Glo ATP luminescence, 48-72 h; max response: stronger effect = lower value. The procedure, abridged: as §1
For assay [3], the system named is HaCat. The assay is described as above. Conditions: Five cell lines viability, CellTiter-Glo ATP luminescence, 48-72 h; max response: stronger effect = lower value. A digest of the protocol:
as §1

Assay [4] relates to KB-3-1. The assay is described as above. The following applies: Five cell lines viability, CellTiter-Glo ATP luminescence, 48-72 h; max response: stronger effect = lower value. The procedure, abridged: as §1
In assay [5] the test system is NIH3T3. The description is as above. The following applies: Five cell lines viability, CellTiter-Glo ATP luminescence, 48-72 h; max response: stronger effect = lower value. The procedure, abridged:
as §1

Assay [6] deals with HACAT. In words: qHTS assay to identify novel small-molecules to repurpose for Merkel cell carcinoma treatment (AID 1296009). Also: nearly all actives have a fitted effect of over 60% in size. The following applies: MCC and control cell lines, CellTiter-Glo viability, 72 h; at 44.8 µM (top of the series) unless noted. A digest of the protocol: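 Cells exposed to NPC (8-point) and MIPE (11-point) compound dilutions for 72 hr at 37 degree celsius; viability read by CellTiter-Glo luminescence, normalized to no-cell and DMSO in-plate controls.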
For orientation: Quantitative high-throughput screening tests each substance at several concentrations.

Assay [7] deals with C33A. In words: Primary qHTS to identify gynecologic anti-cancer compounds using libraries of approved drugs and bioactive compounds (AID 1345084). Also: % is scaled to controls: 0 for no effect and ±100 for the full control effect; nearly all actives have a fitted effect of over 55% in size. The following applies: Gynecologic cancer cell panel viability, ATPlite luminescence, 48 h; series mostly up to 57.5 µM. A digest of the protocol: (§2)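 Cell viability after 48 h drug treatment, ATPlite luminescence readout; five doses.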

Assay [8] relates to CAOV3. The description is as above. The following applies: Gynecologic cancer cell panel viability, ATPlite luminescence, 48 h; series mostly up to 57.5 µM. The procedure, abridged: as §2
Assay [9] relates to CASKI. Described as above. The following applies: Gynecologic cancer cell panel viability, ATPlite luminescence, 48 h; series mostly up to 57.5 µM. A digest of the protocol:
as §2

In assay [10] the test system is Es-2. Described as above. The following applies: Gynecologic cancer cell panel viability, ATPlite luminescence, 48 h; series mostly up to 57.5 µM. A digest of the protocol: as §2
For assay [11], the system named is HeLa. The description is as above. The following applies: Gynecologic cancer cell panel viability, ATPlite luminescence, 48 h; series mostly up to 57.5 µM. The procedure, abridged: as §2
In assay [12] the test system is Hek293T. The assay is described as above. The following applies: Gynecologic cancer cell panel viability, ATPlite luminescence, 48 h, control line for the selectivity index; series mostly up to 57.5 µM. The procedure, abridged: as §2
Assay [13] deals with JEG-3. The description is as above. The following applies: Gynecologic cancer cell panel viability, ATPlite luminescence, 48 h; series mostly up to 57.5 µM. The procedure, abridged: as §2
For assay [14], the system named is OV90. The description is as above. Conditions: Gynecologic cancer cell panel viability, ATPlite luminescence, 48 h; series mostly up to 57.5 µM. A digest of the protocol: as §2

SMILES strings stand for the structures. Records with an inconclusive call do not appear. A number with no mark means an inactive call. The source made the active and inactive calls. Calls follow the shape of the dose curve; as a rule, active = well fitted curve in the direction sought with a large enough effect; inconclusive = small, poorly fitted or top-dose-only effect, or another doubt; inactive = no such curve, though single readings can be large; an effect the other way counts as inactive or inconclusive.

On to `CC(C)N(CCCNC(=O)Nc1ccc(C(C)(C)C)cc1)C[C@H]1O[C@@H](n2ccc3c(N)ncnc32)[C@H](O)[C@@H]1O`, for which the max response in [1] is 1.45%; in assay [2], -23.8%; in assay [4], -3.09%; in assay [5], -13.2%. The molecule was called inactive in assay [3], in assay [6] and in assay [9]. Besides, the Potency entry in [7], in assay [8], in assay [10], in assay [11], in assay [12] and in assay [13] was “inactive” in each case. Also, in assay [14], the Potency entry is “inactive”.
`COc1cccc2c1c(O)c(C(=O)N(C)c1ccc(C(F)(F)F)cc1)c(=O)n2C`: the max response was -1.12% in assay [1], 3.79% in assay [2], 0.95% in assay [4] and 2.51% in assay [5]. Also, the call in assay [3], in assay [6] and in assay [9] was inactive. Further, the Potency result in [7], in [8], in assay [10], in [11], in [12] and in assay [13] was “inactive” in each case. Besides, the Potency result in assay [14] was “inactive”.
For the molecule `CC(=O)/C=C/C1C(C)CC(O[C@@H]2O[C@H](CO)[C@@H](O)[C@H](O)[C@H]2O)CC1(C)C` (stereo partly specified), the molecule was classed as inactive in assay [1], in assay [3], in [4], in assay [5], in assay [6] and in [9]. Also, in [2], the max response is 3.69%. In addition, the Potency result in assay [7], in assay [8], in [10], in assay [11], in [12] and in assay [13] was “inactive” in each case. In addition, the Potency entry in assay [14] was “inactive”.
With `C=CCc1ccc(O[C@@H]2O[C@H](CO)[C@@H](O)[C@H](O)[C@H]2O)c(O[C@@H]2O[C@H](CO)[C@@H](O)[C@H](O)[C@H]2O)c1`, the max response in assay [1] was -3.11%; in assay [2] it was -0.299%. For the same molecule, the molecule was called inactive in assay [3], in assay [4], in assay [5] and in assay [9]. In [6], the outcome was “inactive [at 17.4 µM]”. Besides, the Potency result in assay [7], in assay [8], in assay [10], in assay [11], in assay [12] and in [13] was “inactive” each time. Also, the Potency result in assay [14] was “inactive”.
For `CNc1nc(Nc2cn(C(C)(C)C#N)nc2C)ncc1C(F)(F)F`, the max response is 0.355% in assay [1], -5.29% in assay [2], 6.02% in assay [4] and -4.77% in assay [5]. Besides, the molecule was classed as inactive in [3], in assay [6] and in assay [9]. The Potency entry in [7], in assay [8], in assay [10], in assay [11], in assay [12] and in [13] was “inactive” in each case. For the same molecule, in [14], the Potency entry is “inactive”.
Regarding `CC(=O)OC/C(=C/C(=O)O)CC[C@@H]1C(CO)=CC[C@@H]2C(C)(C)CCC[C@@]12C`, the max response is 1.35% in [1], 1.68% in assay [2] and -1.93% in [5]. The molecule was classed as inactive in [3], in [4], in assay [6] and in [9]. Further, the Potency entry in [7], in assay [8], in assay [10], in [11], in assay [12] and in assay [13] was “inactive” each time. The Potency entry in [14] was “inactive”.
As for `C=C(C)[C@H]1CC[C@]2(C(=O)O)CC[C@]3(C)C(CCC4[C@@]5(C)CCC(=O)C(C)(C)C5CC[C@]43C)C12` (stereo partly specified), the max response was -18.5% in assay [1], -14.2% in assay [4] and -1.29% in assay [5]. Moreover, in [2], the Potency is 7.09 µM (active). In addition, the molecule was called inactive in [3] and in [9]. Besides, in assay [6], the outcome is “inactive [at 17.4 µM]”. The Potency result in assay [7], in assay [8], in assay [10], in assay [11], in assay [12] and in assay [13] was “inactive” in each case. For the same molecule, the Potency result in assay [14] was “inactive”.
Turning to `COC(=O)[C@]1(Cc2ccc(O)c(CC=C(C)C)c2)OC(=O)C(O)=C1c1ccc(O)cc1`, the max response in assay [1] is 1.22%; in assay [2] it was 3.25%; in [5] it was 0.954%. The molecule was called inactive in assay [3], in assay [4] and in [9]. Besides, the outcome in assay [6] is “inactive [at 17.4 µM]”. Besides, the Potency entry in assay [7], in assay [8], in [10], in assay [11], in assay [12] and in assay [13] was “inactive” each time. Moreover, the Potency result in [14] was “inactive”.
With `COc1cc(O)c2c(c1)C1(OC2=O)C(C)=CC(=O)C1O` (stereo unspecified), the result in [1], in [3], in assay [6] and in assay [9] was inactive. For the same molecule, the max response in [2] is -12.8%; in assay [4] it was 7.65%; in assay [5] it was 4.25%. Also, the Potency entry in assay [7], in [8], in assay [10], in assay [11], in assay [12] and in assay [13] was “inactive” in each case. Also, the Potency result in [14] is “inactive”.
In the case of `CC(CC(C)O[C@@H]1O[C@H](CO)[C@@H](O)[C@H](O)[C@H]1O)OC(=O)/C=C/c1ccc(O)cc1` (stereo partly specified), the max response is 2.71% in assay [1], -1.24% in assay [2] and 3.43% in assay [5]. Moreover, the outcome in assay [3], in assay [4] and in [9] was inactive. Besides, in assay [6], the outcome was “inactive [at 17.4 µM]”. Also, the Potency entry in assay [7], in assay [8], in [10], in [11], in assay [12] and in assay [13] was “inactive” in each case. Also, the Potency entry in assay [14] was “inactive”.
Regarding `CC1(C)CC=C(C#Cc2ccccc2)c2cc(/C=C/c3ccc(C(=O)O)cc3)ccc21`, the max response in assay [1] is -4.79%; in [2] it was 1.6%; in assay [4] it was 3.78%; in assay [5], -4.98%. The result in [3], in assay [6] and in assay [9] was inactive. Besides, the Potency result in assay [7], in assay [8], in assay [10], in assay [11], in assay [12] and in assay [13] was “inactive” in each case. Further, the Potency result in assay [14] was “inactive”.
Regarding `C=C(COC(=O)C(C)C)C1Oc2cc(C(C)=O)ccc2C1OC(=O)C(C)C` (stereo unspecified), the max response is -10.7% in [1], 1.24% in assay [2], 4.68% in assay [4] and 0.455% in [5]. Also, the molecule was classed as inactive in [3], in assay [6] and in assay [9]. Moreover, the Potency entry in assay [7], in [8], in [10], in assay [11], in [12] and in assay [13] was “inactive” in each case. In addition, in assay [14], the Potency entry was “inactive”.
Regarding `COc1ccc(/C=C/C(=O)O[C@@H]2[C@@H](O[C@@H]3O[C@H](CO)[C@@H](O)[C@H](O)[C@H]3O)[C@@H](O)[C@H](O[C@H]3C4C=CO[C@@H](O[C@@H]5O[C@H](CO)[C@@H](O)[C@H](O)[C@H]5O)C4[C@@]4(CO)O[C@@H]34)O[C@H]2C)cc1` (stereo partly specified), the results for the max response in assay [1], in [2] and in assay [4] were -8.31%, -3.69% and -1.62%, respectively. Also, the outcome in assay [3] and in assay [5] was inactive. For the same molecule, the outcome in assay [6] is “inactive [at 9.27 µM]”. Further, the activity change, negative = cytotoxicity in assay [7] is -3.09% [at 11.6 µM]; in assay [8], -4.58% [at 11.6 µM]; in assay [9], 6.26% [at 11.6 µM]; in [10], 3.1% [at 11.6 µM]; in assay [11] it was 5.69% [at 11.6 µM]; in [12], 2.2% [at 11.6 µM]. In addition, the activity change, negative = cytotoxicity in assay [13] was 7.02% [at 11.6 µM]; in [14], 9.16% [at 11.6 µM].
On to `C[C@@H]1O[C@@H](O[C@@H]2\C=C/C=C\C=C/C=C\C[C@H](C)OC(=O)/C=C\[C@H]3O[C@@H]3C[C@H](O)C[C@]3(O)C[C@@H](O)[C@@H](C(=O)O)[C@H](C2)O3)[C@H](O)[C@H](N)[C@@H]1O`, for which the results for the max response in assay [1], in assay [2] and in assay [5] were 3.44%, 3.56% and 3.56%, respectively. Besides, the call in assay [3], in [4], in assay [6] and in [9] was inactive. Besides, the Potency entry in assay [7], in assay [8], in assay [10], in [11], in assay [12] and in assay [13] was “inactive” in each case. Also, the Potency result in [14] is “inactive”.

(Values after PubChem BioAssay (NCATS).)
